In the supplement of paper PMC11732987, “Enantioselective OTUD7B fragment discovery through chemoproteomics screening and high-throughput optimisation” (Communications Chemistry, 2025):
Unmarked numbers belong to inactive results.

Experiments:
Experiment in all cases: log2 ratio of Biotin-Ahx-Ub-VS probe labelling (fragment/DMSO); higher = less target engagement (more negative = stronger competition), active = hit call of the paper (q ≤ 0.05, log2 ratio ≤ -1)
Conditions in all cases: compound concentration: 200 uM; treatment time: 3 h
[1] = target: T1, USP19 (UniProt O94966)
T1 sequence (whole entry): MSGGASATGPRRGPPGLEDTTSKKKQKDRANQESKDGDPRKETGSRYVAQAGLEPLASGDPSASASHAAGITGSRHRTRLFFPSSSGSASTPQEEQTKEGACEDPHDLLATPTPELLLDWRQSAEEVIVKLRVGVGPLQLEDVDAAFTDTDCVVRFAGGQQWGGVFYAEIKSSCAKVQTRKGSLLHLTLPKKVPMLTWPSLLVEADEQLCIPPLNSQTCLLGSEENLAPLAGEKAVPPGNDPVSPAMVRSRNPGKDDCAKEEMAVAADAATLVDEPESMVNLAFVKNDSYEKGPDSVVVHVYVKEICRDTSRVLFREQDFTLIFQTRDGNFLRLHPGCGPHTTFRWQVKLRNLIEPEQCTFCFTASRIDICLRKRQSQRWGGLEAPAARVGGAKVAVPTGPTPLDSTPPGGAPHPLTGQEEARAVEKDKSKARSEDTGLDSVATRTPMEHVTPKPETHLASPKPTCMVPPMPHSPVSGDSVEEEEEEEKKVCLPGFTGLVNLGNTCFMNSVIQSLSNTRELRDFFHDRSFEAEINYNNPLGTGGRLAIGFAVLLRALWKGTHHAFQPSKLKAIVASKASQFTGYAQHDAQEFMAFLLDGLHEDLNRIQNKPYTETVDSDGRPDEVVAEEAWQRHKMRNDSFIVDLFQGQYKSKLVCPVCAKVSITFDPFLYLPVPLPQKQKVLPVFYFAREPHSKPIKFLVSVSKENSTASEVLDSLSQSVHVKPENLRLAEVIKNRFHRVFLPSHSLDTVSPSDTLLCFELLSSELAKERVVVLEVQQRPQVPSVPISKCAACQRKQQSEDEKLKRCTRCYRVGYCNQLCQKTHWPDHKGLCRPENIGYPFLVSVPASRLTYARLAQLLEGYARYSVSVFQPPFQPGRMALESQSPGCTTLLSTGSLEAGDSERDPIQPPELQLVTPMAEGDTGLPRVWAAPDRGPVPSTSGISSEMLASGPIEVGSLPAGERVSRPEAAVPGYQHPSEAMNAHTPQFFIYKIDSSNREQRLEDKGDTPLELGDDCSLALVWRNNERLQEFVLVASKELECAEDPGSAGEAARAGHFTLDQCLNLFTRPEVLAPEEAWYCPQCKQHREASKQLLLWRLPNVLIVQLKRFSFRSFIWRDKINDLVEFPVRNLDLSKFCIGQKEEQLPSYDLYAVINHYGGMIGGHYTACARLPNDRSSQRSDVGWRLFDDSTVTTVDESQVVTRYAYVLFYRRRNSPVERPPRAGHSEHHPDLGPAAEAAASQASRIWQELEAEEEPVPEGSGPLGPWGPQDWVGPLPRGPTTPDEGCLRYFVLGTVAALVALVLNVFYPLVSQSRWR
Outline: (§1)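 Each value is an average log2 ratio of fragment to vehicle, tested by unpaired t-test. The underlying Spectronaut label-free quantities were global-median-normalised, and only proteins with ≥2 unique peptides were included. Triplicate HEK293T lysate samples (495 µg) were exposed to fragment at 200 µM or vehicle for 3 h, then to Biotin-Ahx-Ub-VS at 0.5 µM final for 1 h, before NeutrAvidin enrichment of labelled DUBs, LysC and trypsin digestion, and diaPASEF LC-MS/MS.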

[2] = target: T2, USP22 (UniProt Q9UPT9)
T2 sequence (whole entry): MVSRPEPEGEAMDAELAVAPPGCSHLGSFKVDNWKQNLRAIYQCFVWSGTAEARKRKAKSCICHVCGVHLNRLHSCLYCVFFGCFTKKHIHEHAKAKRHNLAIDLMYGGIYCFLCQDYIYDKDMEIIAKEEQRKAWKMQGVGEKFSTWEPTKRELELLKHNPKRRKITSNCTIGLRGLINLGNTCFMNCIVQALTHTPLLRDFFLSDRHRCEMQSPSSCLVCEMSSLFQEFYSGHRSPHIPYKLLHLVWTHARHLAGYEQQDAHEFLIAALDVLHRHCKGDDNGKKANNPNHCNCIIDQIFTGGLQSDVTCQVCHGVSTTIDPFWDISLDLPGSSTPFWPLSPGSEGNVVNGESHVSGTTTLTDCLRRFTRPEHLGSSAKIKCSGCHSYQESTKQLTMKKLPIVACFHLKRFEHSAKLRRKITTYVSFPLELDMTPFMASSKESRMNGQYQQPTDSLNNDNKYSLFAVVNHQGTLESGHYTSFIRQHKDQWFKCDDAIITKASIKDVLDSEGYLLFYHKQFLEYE
Outline: as §1

[3] = target: USP24 (UniProt Q9UPU5)
Outline: as §1

[4] = target: T3, USP25 (UniProt Q9UHP3)
T3 sequence (whole entry): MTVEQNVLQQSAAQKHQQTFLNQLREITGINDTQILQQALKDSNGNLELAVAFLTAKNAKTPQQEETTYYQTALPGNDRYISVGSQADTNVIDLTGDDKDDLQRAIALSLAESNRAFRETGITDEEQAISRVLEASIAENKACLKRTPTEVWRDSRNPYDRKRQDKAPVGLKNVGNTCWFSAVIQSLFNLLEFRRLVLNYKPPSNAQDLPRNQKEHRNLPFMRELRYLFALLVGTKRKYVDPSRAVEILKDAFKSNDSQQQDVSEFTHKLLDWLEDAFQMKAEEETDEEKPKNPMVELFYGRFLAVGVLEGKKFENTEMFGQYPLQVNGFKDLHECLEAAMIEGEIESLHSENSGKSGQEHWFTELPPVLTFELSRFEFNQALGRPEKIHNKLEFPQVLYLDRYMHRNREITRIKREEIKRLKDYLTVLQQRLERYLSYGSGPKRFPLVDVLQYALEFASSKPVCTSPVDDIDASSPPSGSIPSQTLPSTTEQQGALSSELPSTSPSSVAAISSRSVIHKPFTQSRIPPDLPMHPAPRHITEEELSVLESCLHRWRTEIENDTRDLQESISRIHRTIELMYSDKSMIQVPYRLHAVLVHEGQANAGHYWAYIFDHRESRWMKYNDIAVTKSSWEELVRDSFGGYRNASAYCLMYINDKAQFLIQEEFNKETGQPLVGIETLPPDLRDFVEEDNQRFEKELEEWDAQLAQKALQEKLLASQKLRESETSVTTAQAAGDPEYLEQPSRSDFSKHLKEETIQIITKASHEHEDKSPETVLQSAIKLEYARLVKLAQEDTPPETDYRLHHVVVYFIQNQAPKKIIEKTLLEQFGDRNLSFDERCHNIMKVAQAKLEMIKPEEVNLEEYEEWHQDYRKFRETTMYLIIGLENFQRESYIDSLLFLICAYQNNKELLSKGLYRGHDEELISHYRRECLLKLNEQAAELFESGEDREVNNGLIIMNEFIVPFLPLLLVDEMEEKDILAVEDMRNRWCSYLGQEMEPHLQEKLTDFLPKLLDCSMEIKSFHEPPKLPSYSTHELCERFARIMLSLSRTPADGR
Outline: as §1

[5] = target: T4, USP28 (UniProt Q96RU2)
T4 sequence (whole entry): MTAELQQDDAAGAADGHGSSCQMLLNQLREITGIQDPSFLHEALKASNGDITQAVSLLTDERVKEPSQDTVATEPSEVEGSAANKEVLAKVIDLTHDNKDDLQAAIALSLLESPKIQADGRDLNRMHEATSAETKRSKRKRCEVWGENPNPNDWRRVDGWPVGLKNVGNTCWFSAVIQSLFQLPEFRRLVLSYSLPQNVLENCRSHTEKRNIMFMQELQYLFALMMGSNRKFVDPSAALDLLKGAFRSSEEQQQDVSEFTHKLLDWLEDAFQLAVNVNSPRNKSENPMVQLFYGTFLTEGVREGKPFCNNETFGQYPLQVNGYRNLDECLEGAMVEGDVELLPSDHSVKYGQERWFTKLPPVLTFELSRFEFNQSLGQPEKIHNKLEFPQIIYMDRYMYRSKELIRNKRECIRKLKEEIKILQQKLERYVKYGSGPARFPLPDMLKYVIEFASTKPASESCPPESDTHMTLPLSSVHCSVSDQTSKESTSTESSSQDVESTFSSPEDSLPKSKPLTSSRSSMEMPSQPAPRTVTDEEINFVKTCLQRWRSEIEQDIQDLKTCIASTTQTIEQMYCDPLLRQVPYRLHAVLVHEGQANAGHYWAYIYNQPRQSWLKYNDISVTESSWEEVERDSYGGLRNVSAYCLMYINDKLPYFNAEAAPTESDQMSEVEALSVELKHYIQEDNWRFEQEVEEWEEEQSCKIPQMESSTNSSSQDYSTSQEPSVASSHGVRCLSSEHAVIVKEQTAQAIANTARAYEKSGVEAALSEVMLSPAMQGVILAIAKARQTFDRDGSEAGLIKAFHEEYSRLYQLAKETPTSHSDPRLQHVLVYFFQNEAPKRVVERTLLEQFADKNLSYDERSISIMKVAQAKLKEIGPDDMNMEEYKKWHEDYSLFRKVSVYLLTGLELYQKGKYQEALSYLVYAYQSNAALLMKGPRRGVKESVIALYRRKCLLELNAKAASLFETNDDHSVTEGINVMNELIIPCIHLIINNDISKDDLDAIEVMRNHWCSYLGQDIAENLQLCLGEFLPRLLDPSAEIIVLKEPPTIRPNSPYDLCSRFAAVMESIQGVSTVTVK
Outline: as §1

Chain of USP24 (Q9UPU5 whole entry): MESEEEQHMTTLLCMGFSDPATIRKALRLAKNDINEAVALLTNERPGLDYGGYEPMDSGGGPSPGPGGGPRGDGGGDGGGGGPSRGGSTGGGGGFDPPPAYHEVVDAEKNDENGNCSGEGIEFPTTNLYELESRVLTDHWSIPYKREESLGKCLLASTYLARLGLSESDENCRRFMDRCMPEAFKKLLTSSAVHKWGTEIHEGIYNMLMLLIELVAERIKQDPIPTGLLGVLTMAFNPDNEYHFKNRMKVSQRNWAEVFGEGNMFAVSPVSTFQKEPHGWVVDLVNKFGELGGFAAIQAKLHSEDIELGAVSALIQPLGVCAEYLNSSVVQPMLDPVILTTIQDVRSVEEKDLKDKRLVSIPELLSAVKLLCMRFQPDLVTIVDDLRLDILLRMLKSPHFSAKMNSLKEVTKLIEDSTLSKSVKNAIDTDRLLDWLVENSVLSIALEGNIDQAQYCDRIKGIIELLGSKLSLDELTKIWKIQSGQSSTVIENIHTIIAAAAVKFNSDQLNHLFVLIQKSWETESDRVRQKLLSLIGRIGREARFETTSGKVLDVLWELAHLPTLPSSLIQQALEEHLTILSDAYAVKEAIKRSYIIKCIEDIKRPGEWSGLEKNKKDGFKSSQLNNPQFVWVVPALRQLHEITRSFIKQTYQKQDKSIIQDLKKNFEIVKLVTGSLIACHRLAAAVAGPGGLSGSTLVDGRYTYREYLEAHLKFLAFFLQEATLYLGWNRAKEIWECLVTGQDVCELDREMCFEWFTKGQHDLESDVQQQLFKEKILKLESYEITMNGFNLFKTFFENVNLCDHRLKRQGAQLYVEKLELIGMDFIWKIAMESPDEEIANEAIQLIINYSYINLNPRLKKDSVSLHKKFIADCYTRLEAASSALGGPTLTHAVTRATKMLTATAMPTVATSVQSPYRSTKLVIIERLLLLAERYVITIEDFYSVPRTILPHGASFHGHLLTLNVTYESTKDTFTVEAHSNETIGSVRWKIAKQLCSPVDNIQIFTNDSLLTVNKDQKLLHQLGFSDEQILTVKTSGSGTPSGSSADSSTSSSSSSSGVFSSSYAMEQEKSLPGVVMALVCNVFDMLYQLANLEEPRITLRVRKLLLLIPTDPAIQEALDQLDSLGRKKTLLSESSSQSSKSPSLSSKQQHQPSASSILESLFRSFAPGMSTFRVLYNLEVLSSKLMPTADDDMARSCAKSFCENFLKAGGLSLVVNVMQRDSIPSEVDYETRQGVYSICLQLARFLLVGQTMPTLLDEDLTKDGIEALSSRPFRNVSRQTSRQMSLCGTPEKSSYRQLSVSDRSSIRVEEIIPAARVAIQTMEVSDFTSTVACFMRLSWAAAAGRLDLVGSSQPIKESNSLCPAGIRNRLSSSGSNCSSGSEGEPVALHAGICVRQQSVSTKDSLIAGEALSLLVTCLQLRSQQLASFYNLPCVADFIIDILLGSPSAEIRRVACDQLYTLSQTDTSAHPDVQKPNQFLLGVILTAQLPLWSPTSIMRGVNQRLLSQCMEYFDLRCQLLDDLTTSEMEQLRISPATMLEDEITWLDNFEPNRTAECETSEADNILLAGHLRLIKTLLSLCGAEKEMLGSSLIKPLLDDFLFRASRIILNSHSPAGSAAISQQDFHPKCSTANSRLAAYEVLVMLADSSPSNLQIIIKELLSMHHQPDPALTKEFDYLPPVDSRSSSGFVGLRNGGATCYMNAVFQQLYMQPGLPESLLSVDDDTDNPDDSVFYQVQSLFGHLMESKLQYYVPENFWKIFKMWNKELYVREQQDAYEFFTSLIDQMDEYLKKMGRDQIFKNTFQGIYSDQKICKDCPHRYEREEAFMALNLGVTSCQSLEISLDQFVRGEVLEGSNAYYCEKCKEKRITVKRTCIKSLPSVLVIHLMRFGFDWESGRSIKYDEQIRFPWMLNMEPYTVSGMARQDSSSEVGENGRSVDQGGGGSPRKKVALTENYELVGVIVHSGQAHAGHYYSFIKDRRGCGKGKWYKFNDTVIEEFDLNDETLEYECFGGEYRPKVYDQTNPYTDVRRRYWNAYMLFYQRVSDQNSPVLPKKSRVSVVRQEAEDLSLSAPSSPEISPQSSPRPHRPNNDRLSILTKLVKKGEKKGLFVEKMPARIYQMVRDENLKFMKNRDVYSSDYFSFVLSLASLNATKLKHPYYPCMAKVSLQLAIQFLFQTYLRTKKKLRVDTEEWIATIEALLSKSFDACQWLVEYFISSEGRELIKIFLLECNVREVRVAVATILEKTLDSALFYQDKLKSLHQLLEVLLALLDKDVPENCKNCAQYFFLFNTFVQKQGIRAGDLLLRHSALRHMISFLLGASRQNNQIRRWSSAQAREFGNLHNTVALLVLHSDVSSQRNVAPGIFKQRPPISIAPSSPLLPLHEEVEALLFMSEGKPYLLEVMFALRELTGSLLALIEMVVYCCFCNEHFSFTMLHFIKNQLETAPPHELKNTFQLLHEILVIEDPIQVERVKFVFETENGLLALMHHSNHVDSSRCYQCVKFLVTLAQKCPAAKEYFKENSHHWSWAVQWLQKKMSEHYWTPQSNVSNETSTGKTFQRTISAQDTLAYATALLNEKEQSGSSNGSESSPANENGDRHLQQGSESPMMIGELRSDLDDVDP

Cc1c(C#N)c(NC(=O)CCl)n(Cc2ccco2)c1C
log2 ratio of Biotin-Ahx-Ub-VS probe labelling [1]: -0.239
log2 ratio of Biotin-Ahx-Ub-VS probe labelling [2]: -0.178
log2 ratio of Biotin-Ahx-Ub-VS probe labelling [3]: -0.837
log2 ratio of Biotin-Ahx-Ub-VS probe labelling [4]: -1.24 (active)
log2 ratio of Biotin-Ahx-Ub-VS probe labelling [5]: -1.76 (active)
